Results on eight molecules are retold here after PubChem BioAssay (NCI).

Holding throughout (assay): NCI-60 one-dose screen, 48 h (100 = growth as untreated, 0 = no growth, -100 = all killed)
One assay has as its system NCI-H23 lung. The following applies: 10 µM unless noted.
The next assay deals with NCI-H226 lung. The following applies: 10 µM unless noted.
Another assay deals with NCI-H322M lung. Particulars: 10 µM unless noted.
A further assay relates to HOP-62 NSCLC. Particulars: 10 µM unless noted.
For a further assay, the system named is NCI-H460 lung. Particulars: 10 µM unless noted.
A further assay has as its system HOP-92 NSCLC. Particulars: 10 µM unless noted.
Another assay has as its system A549/ATCC NSCLC. Particulars: 10 µM unless noted.
For the next assay, the system named is 786-0 renal. The following applies: 10 µM unless noted.
Another assay concerns COLO 205 colon. The following applies: 10 µM unless noted.
The test system of another assay is DU-145 prostate. The following applies: 10 µM unless noted.
A further assay concerns MALME-3M melanoma. Particulars: 10 µM unless noted.
The next assay relates to MDA-MB-231 breast. Particulars: 10 µM unless noted.
For the next assay, the system named is RXF 393 renal. Particulars: 10 µM unless noted.
A further assay deals with SF-268 CNS. Particulars: 10 µM unless noted.
The next assay deals with SF-295 CNS. Particulars: 10 µM unless noted.
For the next assay, the system named is SF-539 CNS. Particulars: 10 µM unless noted.
For a further assay, the system named is UACC-257 melanoma. The following applies: 10 µM.
For the next assay, the system named is M14 melanoma. The following applies: 10 µM unless noted.
In the next assay the test system is K-562 leukemia. The following applies: 10 µM unless noted.
The test system of another assay is NCI-H522 lung. The following applies: 10 µM unless noted.

About 83,000 compounds went through this panel and 20% of them were active in at least one assay; those are over-represented in the sample as a whole.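 How to read the values: 0–100, growth inhibition (40 = 60% inhibited); 0, no net growth; -100 to 0, cell death (-40 = 40% of starting cells died; -100 = all dead).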 Unmarked numbers belong to inactive results. Active and inactive are the calls of the source. The calls were made as follows: active = growth percent below 10; inactive = the rest.

On to `CCCCCCNC(=O)Oc1ccc(/C(=C(/C)c2ccccc2)c2ccc(OCCN(C)C)cc2)cc1`, for which the growth with NCI-H23 lung was 65.3%; in the assay on NCI-H226 lung, 89.6%; in the assay with NCI-H322M lung it was 77.1%; with HOP-62 NSCLC, 86.1%; with NCI-H460 lung, 18.3%; in the assay with HOP-92 NSCLC it was 44.5%. Besides, the growth is 73.4% in the assay on A549/ATCC NSCLC; 57.4% in the assay with 786-0 renal; 6.56% (active) with COLO 205 colon; 83.2% in the assay on DU-145 prostate; 37.6% in the assay on MALME-3M melanoma; 52.2% in the assay on MDA-MB-231 breast. Also, the growth in the assay on RXF 393 renal was 46.5%; with SF-268 CNS it was 69.1%; in the assay with SF-295 CNS, 90%; in the assay on SF-539 CNS, 46.9%; with UACC-257 melanoma it was -55.9% (active); with M14 melanoma, -35.9% (active).
`CCN(CC)CCN1C(=O)c2c(c3c4cccnc4[nH]c3c3ccc4ccccc4c23)C1=O`: the growth is 60.3% with NCI-H23 lung; 79.4% with NCI-H226 lung; 76.7% with NCI-H322M lung; 38.4% with HOP-62 NSCLC; 13.8% in the assay on NCI-H460 lung; 91.9% with HOP-92 NSCLC. In addition, the growth is 60% in the assay on A549/ATCC NSCLC; 60.9% with 786-0 renal; 72.1% in the assay with COLO 205 colon; 54.7% with DU-145 prostate; 18.7% in the assay on K-562 leukemia; 86.7% with MALME-3M melanoma. The growth is 89.7% in the assay on MDA-MB-231 breast; 78.8% in the assay with RXF 393 renal; 50.3% with SF-268 CNS; 35.4% with SF-295 CNS; 76.5% with SF-539 CNS; 98.2% with UACC-257 melanoma. In addition, the growth in the assay on M14 melanoma was 61.1%.
As for `O=c1cc(-c2ccccc2)nc2sc(-c3c[nH]c4ccc(F)cc34)nn12`, the growth in the assay on NCI-H23 lung is 73.2%; in the assay with NCI-H226 lung it was 41%; in the assay with NCI-H322M lung, 61.2%; in the assay with HOP-62 NSCLC, 19.1%; in the assay on NCI-H460 lung it was 17.2%; in the assay on HOP-92 NSCLC, -1.32% (active). For the same molecule, the growth with A549/ATCC NSCLC is 58.7%; in the assay with 786-0 renal it was 15.8%; with COLO 205 colon, 74.7%; in the assay with DU-145 prostate, 63.3%; with MALME-3M melanoma it was 21.9%; in the assay on MDA-MB-231 breast, 51.8%. The growth is 40.5% in the assay with RXF 393 renal, 82.9% in the assay with SF-268 CNS, 82.9% in the assay on SF-295 CNS and 68% in the assay with SF-539 CNS.
Consider `CC1CCc2c(sc3nc(SCC(=O)N/N=C/c4ccc(Cl)cc4)n(-c4ccccc4)c(=O)c23)C1` (centres undefined), for which the growth was 90.7% with NCI-H23 lung; 91% in the assay with NCI-H226 lung; 98.1% in the assay with NCI-H322M lung; 78.4% in the assay on HOP-62 NSCLC; 107% in the assay on NCI-H460 lung; 107% in the assay on HOP-92 NSCLC. Also, the growth in the assay on A549/ATCC NSCLC was 101%; in the assay on 786-0 renal, 96.5%; in the assay with COLO 205 colon, 135%; with DU-145 prostate, 97.8%; in the assay on K-562 leukemia, 100%; in the assay on MALME-3M melanoma it was 99%. Besides, the growth in the assay on MDA-MB-231 breast is 89.5%; with RXF 393 renal, -2.72% (active); with SF-268 CNS, 81.6%; in the assay on SF-295 CNS it was 95.2%; in the assay with SF-539 CNS, 90%; with UACC-257 melanoma, 102%. Further, in the assay with M14 melanoma, the growth was 102%.
For the molecule `C=C1C(=O)O[C@@H]2C[C@@H](C)[C@H](OC)CC(=O)[C@](C)(OC(C)=O)C[C@H](OC(=O)/C(C)=C\C)[C@@H]12`, the growth was 70% with NCI-H23 lung; 96.4% with NCI-H226 lung; 95.1% in the assay with NCI-H322M lung; 89.5% in the assay with HOP-62 NSCLC; 101% in the assay with NCI-H460 lung; 85.1% in the assay with HOP-92 NSCLC. For the same molecule, the growth in the assay on NCI-H522 lung is -67.8% (active); in the assay on 786-0 renal, 93%; in the assay on COLO 205 colon, -7.69% (active); with DU-145 prostate, 78.3%; in the assay with MALME-3M melanoma, 40.2%; with MDA-MB-231 breast, 36.7%. In addition, the growth in the assay on RXF 393 renal was 58.7%; with SF-268 CNS it was 93.1%; in the assay on SF-295 CNS, 91.6%; in the assay with SF-539 CNS it was 71.4%; with UACC-257 melanoma it was 77.1%; with M14 melanoma, 88.8%.
For the molecule `Cc1cc(=O)n2nc(-c3c[nH]c4ccccc34)sc2n1`, the growth with NCI-H23 lung was 92.6%; with NCI-H226 lung it was 98.6%; in the assay on NCI-H322M lung, 93.4%; with HOP-62 NSCLC, 101%; with NCI-H460 lung, 100%; in the assay on HOP-92 NSCLC it was 98.4%. In addition, the growth with NCI-H522 lung was 90.4%; in the assay on 786-0 renal, 106%; in the assay with COLO 205 colon, 102%; in the assay on DU-145 prostate it was 107%; in the assay on MALME-3M melanoma, 85%; with MDA-MB-231 breast, 90.6%. For the same molecule, the growth is 105% in the assay with RXF 393 renal; 102% in the assay on SF-268 CNS; 103% with SF-295 CNS; 92.7% in the assay with SF-539 CNS; 107% in the assay on M14 melanoma.
As for `Cc1ccc(Nc2ncnc3c2c(C)nn3-c2ccc([N+](=O)[O-])cc2)cc1`, the growth in the assay on NCI-H23 lung is 77.3%; in the assay on NCI-H226 lung, 8.18% (active); in the assay on NCI-H322M lung, 88.5%; with HOP-62 NSCLC, 60.3%; with NCI-H460 lung it was 30.7%; in the assay on HOP-92 NSCLC, 111%. In addition, the growth in the assay with 786-0 renal was 86.9%; in the assay on COLO 205 colon, 72.2%; in the assay on DU-145 prostate it was 89.4%; with K-562 leukemia it was 69.1%; with MALME-3M melanoma, 84.7%; with MDA-MB-231 breast, 80.8%. The growth with RXF 393 renal was 60.8%; with SF-268 CNS, 79.1%; in the assay on SF-295 CNS, 69.7%; in the assay with SF-539 CNS, 74.4%; in the assay on UACC-257 melanoma it was 93.3%; with M14 melanoma, 80.6%.
In the case of `O=C(CSc1nnc(-c2cccs2)n1-c1ccccc1)Nc1ccc(F)cc1`, the growth in the assay on NCI-H23 lung is 102%; in the assay on NCI-H226 lung, 98.3%; with NCI-H322M lung, 97%; with HOP-62 NSCLC, 109%; in the assay with NCI-H460 lung, 103%; with HOP-92 NSCLC it was 89.6%. Also, the growth is 99.3% with A549/ATCC NSCLC; 103% with 786-0 renal; 105% in the assay on COLO 205 colon; 107% in the assay with DU-145 prostate; 65.4% with K-562 leukemia; 97.4% in the assay on MALME-3M melanoma. In addition, the growth in the assay with MDA-MB-231 breast was 83.1%; in the assay on RXF 393 renal, 97.9%; in the assay on SF-268 CNS, 101%; with SF-295 CNS it was 91%; in the assay with SF-539 CNS it was 89.9%; in the assay with UACC-257 melanoma, 103%. Also, in the assay on M14 melanoma, the growth is 99.2%.
